# Active and inactive are the calls of the source. Calls follow the shape of the dose curve; as a rule, active = well fitted curve in the direction sought with a large enough effect in the repeat runs; inconclusive = weak or mixed curves; inactive = flat fitted curve, though single readings scatter.
# Experiment: qHTS assay to test for compound auto fluorescence at 460 nm (blue) in HEK293 cells (AID 720678)
# Details: blue autofluorescence 405/460 nm; series mostly up to 91.3 µM; fluorescence, % of triamterene: at the top concentration
# Excerpt: National Center for Advancing Translational Sciences [NCATS]
# NIH Chemical Genomics Center [NCGC]
# U.S. Environmental Protection Agency [EPA]
# National Institutes of Environmental Health Sciences [NIEHS]
# National Toxicology Program [NTP]
# U.S. Food and Drug Administration [FDA]
# Compound auto fluorescence often interferes with screening of the compound library against various biological targets and signaling pathways. Some of these compounds may have fluorophoric properties. Such properties may interfere with the assay outputs resulting in false positives and/or negatives. To decrease such complications and ensure the compound activities are relevant in terms of biological response, the Tox21 10K compound library was screened for auto fluorescence.
# From the fluorophores used as reporter signals in our screening assays, the auto fluorescence equivalencies of compounds against three fluorophores have been evaluated: Triamterene, Fluorescein and Rose Bengal sodium for blue, green and red fluorescence, respectively. The fluorescence intensities were measured using Excitation/Emission wavelengths at 405/460nm, 485/535nm and 540/590nm for blue, green and red labels, respectively. This assay includes the blue fluorescence data.
# Tox21 Assay Protocol Summary:
# 2,000 HEK293 cells in 5 uL of culture medium containing 10% dialyzed FBS per well were dispensed into black wall/clear bottom 1536-well plates using a Multidrop Combi Dispenser (Thermo Scientific). The assay plates were incubated for 4-5 hr at 37C to allow cell attachment to the well bottom, followed by the transfer of 23 nL compound or DMSO vehicle by a pintool work station (Kalypsys, San Diego, CA). After the assay plates were incubated overnight at 37C and 5% CO2, fluorescence intensities in the assay plates were measured by an Envision (PerkinElmer, Shelton, CT) plate reader using three labels for measuring blue, green and red fluorescence at […] 460, 535 and 590nm respectively.
# % is scaled to controls: 0 for no effect and ±100 for the full control effect.
SMILES,"fluorescence, % of triamterene",Potency
O=C(Nc1cccc2c(=O)cc(-c3nn[nH]n3)oc12)c1ccc(OCCCCc2ccccc2)cc1,0.0581% [at 46 µM] (inactive),–
Nc1cccc2c1CN(C1CCC(=O)NC1=O)C2=O (stereo not given),0.0155% [at 46 µM] (inactive),–
CN1C[C@H](C(=O)N[C@]2(C)O[C@@]3(O)[C@@H]4CCCN4C(=O)[C@H](Cc4ccccc4)N3C2=O)C[C@@H]2c3cccc4[nH]cc(c34)C[C@H]21,1.39% [at 46 µM] (inactive),–
CCOC(=O)c1ccc(I)cc1,0.137% (inactive),–
CC1CC(C)C(=O)C1=O (stereo not given),0.0176% (inactive),–
O=C1c2ccccc2C(=O)C1(O)O,0.423% (inactive),–
Cc1ccccc1N=C(N)Nc1ccccc1C,0.0372% (inactive),–
Nc1nc2ccc([N+](=O)[O-])cc2s1,-0.282% (inactive),–
CC(C)(c1ccccc1)c1ccccc1,0.0488% (inactive),–
O=c1[nH]c2ccc(Cl)cc2o1,0.0124% (inactive),–
Cc1ccco1,-0.0581% (inactive),–
CCC(=O)C1CC(C(C)C)CC=C1C (stereo not given),-0.0334% (inactive),–
CO/N=C(/C(=O)N[C@@H]1C(=O)N2C(C(=O)O)=C(COC(N)=O)CS[C@H]12)c1ccco1,–,inactive
C=C1c2cccc(O)c2C(O)=C2C(=O)[C@]3(O)C(O)=C(C(N)=O)C(=O)[C@@H](N(C)C)[C@@H]3[C@@H](O)[C@H]12,1.67% [at 18.6 µM] (inactive),–
Oc1c(I)cc(I)c2cccnc12,0.0662% [at 46 µM] (inactive),–
Nc1ncnc2c1ncn2[C@H]1CC[C@@H](CO)O1,–,inactive
O=c1cc(-c2ccccc2)oc2cc(O)cc(O)c12,-0.273% (inactive),–
O=C1c2ccccc2C(=O)C1c1nc2ccccc2c(Br)c1O,0.0051% (inactive),–
O=c1cc(-c2ccccc2)oc2ccc3ccccc3c12,-0.158% (inactive),–
C=C/C(C)=C/C/C=C(\C)CCC=C(C)C,0.165% (inactive),–

SMILES,"fluorescence, % of triamterene",Potency
C1C[C@@H]2[C@H]3CC[C@H](C3)[C@@H]2C1,-0.0077% (inactive),–
O=C(Cn1ccnc1[N+](=O)[O-])NCCO,0.0327% [at 46 µM] (inactive),–
CCOc1ccccc1O[C@H](c1ccccc1)[C@H]1CNCCO1,-0.0059% [at 46 µM] (inactive),–
C[C@@]12CCC[C@H]1[C@@H]1CC[C@H]3C[C@@H](O)CC[C@]3(C)[C@H]1CC2,-0.0876% [at 46 µM] (inactive),–
COc1ncnc(NS(=O)(=O)c2ccc(N)cc2)c1OC,-0.0221% [at 46 µM] (inactive),–
CCOc1cccc(-n2cc(C(=O)N3CCN(c4cc(C(=O)O)c5ccccc5c4)CC3)nc2-c2ccc(C)cc2)c1,1.09% (inactive),–
Cc1ccc2c(Br)cc(Br)c(O)c2n1,0.621% [at 46 µM] (inactive),–
Cc1cc(O)ccc1O,0.0585% (inactive),–
CC(=O)OCC(=O)NCCCOc1cccc(CN2CCCCC2)c1,–,inactive
CCOC(C)=O,–,inactive
C=C(C)C(=O)OCCCCCCCCCCCCC,-0.498% (inactive),–
CCOC(=O)c1ccccc1C(=C1C=C(Br)C(=O)C(Br)=C1)c1cc(Br)c(O)c(Br)c1,0.0868% (inactive),–
C=C(C)C(=O)OCCOCCOC(=O)C(=C)C,-0.0035% (inactive),–
CCCCCCCCOc1ccc(C(=O)O)cc1,-0.27% (inactive),–
C[C@]1(Cn2ccnn2)[C@H](C(=O)O)N2C(=O)C[C@H]2S1(=O)=O,0.0065% [at 46 µM] (inactive),–
CN(C)CCN1C(=O)c2ccccc2N(C)c2ccccc21,-0.127% [at 46 µM] (inactive),–
CC(=O)NC1(c2cccc(F)c2)CCN(CC[C@@]2(c3ccc(Cl)c(Cl)c3)CN(c3ccccc3)C(=O)CO2)CC1,0.0266% (inactive),–
Cc1ccccc1S,-0.0077% (inactive),–
Cc1cccc(O)c1N,-0.0347% (inactive),–
O=C(CCCN1CC=C(n2c(=O)[nH]c3ccccc32)CC1)c1ccc(F)cc1,0.173% [at 46 µM] (inactive),–
